Here are results for 39 compounds from PubChem BioAssay (Tox21).

Structures are written as SMILES. Values joined by “and” are separate entries in the source; they are usually repeats but may differ in a detail not shown here. Equal entries are not always repeated. Records with an inconclusive call do not appear. Entries that show only a call come without a potency. The source holds several records for some structures; these can differ, active in one and inactive in another. Active and inactive are the calls of the source. The call rests on the fitted dose curve; in most records, active means well fitted activation curve with a large enough effect in the repeat runs; inconclusive means weak or mixed curves; inactive means flat fitted curve, though single readings scatter.
Potency means the concentration at half of the fitted maximal effect.

This assay in a line: A CellTox Green Cytotoxicity Assay to monitor cytotoxicity in HEK293 cells - 8 hour (AID 1224884). Further: nearly all actives have a fitted effect of over 35% in size. As to conditions: CellTox Green fluorescence; series mostly up to 76.8 µM; cytotoxicity increase: at the top concentration. The essentials: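 Real-time, in one plate: 600 HEK293 cells/well with dead-cell DNA dye, pinned compound after 5 h, 37 C incubation over 40 h; viable cells give no appreciable fluorescence.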
On to `CN1C(C(=O)Nc2ccccn2)=C(O)c2ccccc2S1(=O)=O`, for which the Potency entry is “inactive”. The same measure, in the same setting: for `CC(=O)c1ccccn1` the value was “inactive”. The same measure, in the same setting: for `O=C(/C=C/c1ccccc1)OCc1ccccc1` the value was “inactive”. `O=C=Nc1ccc(Cc2ccc(N=C=O)cc2)cc1`: the Potency result is “inactive”. Take `O=Cc1ccccc1O`: the Potency entry is “inactive”.

`OC(CCl)CCl`: the Potency result is “inactive”. Same read-out and setting: for `Cc1c(OCC(F)(F)F)ccnc1CS(=O)c1nc2ccccc2[nH]1` (centres undefined) the value was “inactive”; for `CCC(C)(O)CCCC(C)C` (centres undefined), “inactive”; for `O=C(OCc1ccccc1)c1ccccc1O`, “inactive”. On to `COc1ccc(C(=O)CC(=O)c2ccc(C(C)(C)C)cc2)cc1`, for which the “cytotoxicity increase” value is 4.64% (inactive). Take `COC(=O)CCC(=O)OC`: the Potency result is “inactive”. On to `CCCCOCCOCCO`, for which the Potency entry was “inactive”. For the compound `C=CC(C)(CCC=C(C)C)OC(C)=O` (centres undefined), the Potency entry was “inactive”. Same read-out and setting: for `Cc1ccc(C)c(O)c1C` the value was “inactive”; for `Nc1ccc(Cl)cc1Cl`, “inactive”. Regarding `CC(C)Oc1ccc2c(=O)c(-c3ccccc3)coc2c1`, the Potency entry was “inactive”. In the case of `O=C(c1ccccc1)c1ccccc1O`, the Potency entry is “inactive”. Still for that read-out and setting: for `c1ccc2sc(SSN3CCOCC3)nc2c1` the value was “inactive”. Same read-out and setting: for `O=C(c1ccc(OCCN2CCCCC2)cc1)c1c(-c2ccc(O)cc2)sc2cc(O)ccc12` the value was “inactive”; for `O=[N+]([O-])c1ccc2c(c1)Cc1ccccc1-2`, “inactive”; for `CCCc1c(OCCCCc2nn[nH]n2)ccc(C(C)=O)c1O`, “inactive”. Regarding `Brc1cc(Oc2cc(Br)c(Br)c(Br)c2Br)c(Br)c(Br)c1Br`, the Potency entry is “inactive”. The same measure, in the same setting: the value for `c1ccc2cc(Nc3ccc(Nc4ccc5ccccc5c4)cc3)ccc2c1` was “inactive”; that for `CCOCCOCCO` was “inactive”; that for `CCCCOCCOCCOCCO` was “inactive”. The same measure, in the same setting: the value for `Nc1ncn([C@@H]2O[C@H](CO)[C@@H](O)[C@H]2O)c(=O)n1` was “inactive”; that for `c1ccc2c(c1)c1cccc3ccc4cccc2c4c31` was “inactive”; that for `Nc1ncnc2nc[nH]c12` was “inactive”. Consider `CN(C)CCN(Cc1cccs1)c1ccccn1`, for which the Potency result was “inactive”. Same read-out and setting: the value for `Nc1ccc(S(=O)(=O)Nc2cnc3ccccc3n2)cc1` was “inactive”. Turning to `CC1=CC2C3CC(C=C3C)C2C1` (centres undefined), the Potency entry is “inactive and 43.6 µM (active)”. On the same count and under the same terms, for `CC(C)(C)NC(=O)[C@H]1CC[C@H]2[C@@H]3CC[C@H]4NC(=O)C=C[C@]4(C)[C@H]3CC[C@]12C` the value was “inactive”; for `C[C@]12CC[C@H]3[C@@H](CCC4=CC(=O)CC[C@@]43C)[C@@H]1CC[C@@H]2C(=O)CO`, “inactive”; for `CCCCC(CC)COP(=O)(OCC(CC)CCCC)OCC(CC)CCCC` (centres undefined), “inactive”. The same measure, in the same setting: for `Nc1ccc(Nc2ccccc2)cc1` the value was “inactive”; for `CC(C)=CCC/C(C)=C\CO`, “inactive”; for `CCCCCCCCCC(=O)OC`, “inactive”. Same read-out and setting: the value for `S=C(NC1CCCCC1)NC1CCCCC1` was “inactive”; that for `Clc1nc(Cl)c(Cl)c(Cl)c1Cl` was “inactive”.
